In PubChem BioAssay AID1053133 (Broad Institute, 2014):
“And” between values parts separate entries of the source, which are not always exact repeats. Equal entries are not always repeated. The whole screen tested about 89,000 compounds, of which about 10 (0.01%) were called active. About 10% were inconclusive and are not listed. Rule as the data show it: active = activity change below about -37% (passing the limit was not always enough); inconclusive = no clear call, values can overlap the other calls; tested in A549 cells. The list is a sample of the results.

test: blocks a specific stage of Vaccinia orthopoxvirus infection, primary screen, cell-based, single point (AID 1053133); conditions: Vaccinia-infected cells, mCherry/Venus stage reporter fluorescence, stronger effect = lower value, concentration not given here; activity change (Venus): measured here: Venus reporter, other viral stage

| SMILES | activity change (Venus) | activity change (mCherry) |
| --- | --- | --- |
| O=C(C[C@H]1CC[C@H]2[C@@H](COC[C@@H](O)CN2S(=O)(=O)c2ccc(Cl)cc2)O1)NCCN1CCCCC1 | 2.96% | 7.02% (inactive) |
| COCC#Cc1ccc(CC[C@H]2O[C@H]3CC[C@@H](CO)O[C@H]3C[C@H]2NC(=O)Nc2c(C)noc2C)cc1 | 12.1% | 18.6% (inactive) |
| CC(=O)N(C)C[C@@H]1Oc2ncc(C#Cc3ccccn3)cc2C(=O)N([C@@H](C)CO)C[C@@H]1C | 9.68% | 7.16% (inactive) |
| O=C(Cc1ccncc1)NCC[C@H]1CC[C@H](NC(=O)Nc2cccc(F)c2)[C@H](CO)O1 | 5.2% | 3.69% (inactive) |
| COc1ccc(NC(=O)Nc2ccc3c(c2)C(=O)N([C@@H](C)CO)C[C@@H](C)[C@@H](CN(C)C(=O)Nc2ccc(F)cc2)OCCCC[C@@H](C)O3)cc1 | -5.96% | 0.168% (inactive) |
| Cn1cnc(CCNC(=O)[C@H]2[C@H](CO)[C@H]3Cn4c(cccc4=O)[C@H]3N2C(=O)Nc2ccccc2)c1 | 5.32% | 12% (inactive) |
| COc1ccc(S(=O)(=O)Nc2ccc3c(c2)C(=O)N([C@@H](C)CO)C[C@H](C)[C@H](CN(C)Cc2ccc(C(=O)O)cc2)OCCCC[C@@H](C)O3)cc1 | 19.1% | 34.5% (inactive) |
| O=C(C1CCCC1)N1[C@H](CO)[C@@H]2c3ccccc3N(S(=O)(=O)c3ccccc3)C[C@@H]21 | -0.835% | 3.15% (inactive) |
| CCC(=O)N1CCC2(CC1)CN(Cc1ccc(Cl)cc1)[C@@H](CO)c1[nH]c3cc(OC)ccc3c12 | 3.95% | 2.91% (inactive) |
| O=C(C[C@H]1CC[C@@H](NC(=O)c2ccc(F)cc2)[C@@H](CO)O1)NCc1ccncn1 | 6.42% | 11.2% (inactive) |
| Cc1ccc(S(=O)(=O)NCC[C@@H]2CC[C@@H](NC(=O)CCN3CCCCC3)[C@@H](CO)O2)cc1 | 12.7% | 18.4% (inactive) |
| Cc1ccccc1-c1ccc2c(c1)O[C@@H](CN(C)Cc1ccc(C(=O)O)cc1)[C@@H](C)CN([C@H](C)CO)S2(=O)=O | 9.16% and -2.89% | 13.4% (inactive) and 11.3% (inactive) |
| COC(=O)[C@@H]1[C@@H](CO)[C@@H]2Cn3c(ccc(C4=CCCC4)c3=O)[C@@H]2N1Cc1cncnc1 | 12.2% | 12.2% (inactive) |
| C[C@H](O)C#Cc1ccc([C@@H]2[C@@H](CO)N3CCCCN(C(=O)c4ccc(F)cc4)C[C@H]23)cc1 | -0.172% | 24.9% (inactive) |
| COC(=O)C[C@H]1CC[C@H]2[C@H](COc3ccc(NC(=O)C4CC4)cc3C(=O)N2C)O1 | 8.69% | 16.9% (inactive) |
| C[C@@H](NC(=O)C[C@H]1CC[C@H](NS(=O)(=O)c2cccc(F)c2)[C@H](CO)O1)c1ccccc1 | 2.54% | 12.2% (inactive) |
| COc1ccc(NC(=O)N(C)C[C@@H]2OCCCC[C@H](C)Oc3ccc(NS(=O)(=O)c4cn(C)cn4)cc3C(=O)N([C@@H](C)CO)C[C@@H]2C)cc1 | 6.5% | 16% (inactive) |
| CO[C@@H]1CN(C)C(=O)c2ccc(NS(=O)(=O)c3cccc(F)c3)cc2OC[C@H](C)N(C(=O)Cc2cccnc2)C[C@@H]1C | -6.63% | -1.85% (inactive) |
| CCCNC(=O)N1[C@H](C#N)[C@@H](c2ccccc2C2=CCCCC2)[C@@H]1CO | 2.66% | -4.44% (inactive) |
| O=C(C[C@H]1CC[C@H](NC(=O)c2ccc(F)cc2)[C@@H](CO)O1)NCCc1ccncc1 | -8.31% | 6.53% (inactive) |
| CC(=O)N(C)C[C@@H]1Oc2cc(C#Cc3ccccc3F)ccc2S(=O)(=O)N([C@@H](C)CO)C[C@@H]1C | -24.5% | -31.1% (inactive) |
| CCCNC(=O)N[C@H]1C=C[C@@H](CC(=O)NC2CCCCC2)O[C@H]1CO | -1.05% | -4.3% (inactive) |
| CS(=O)(=O)Nc1ccc2c(c1)[C@H]1C[C@@H](CC(=O)N3CCOCC3)O[C@@H](CO)[C@H]1O2 | 11.4% | 11% (inactive) |
| CC(C)NC(=O)N1[C@H](CO)[C@H](c2ccccc2)C12CN(C(=O)Cc1ccccc1)C2 | 4.09% | -7.19% (inactive) |
| COc1ccc2c3c([nH]c2c1)[C@@H](CO)N(C(=O)NC(C)C)CC31CCN(C(=O)c2ccccn2)CC1 | 4.18% | 12.8% (inactive) |
| O=C(N[C@H]1CC[C@@H](CCn2cc(Cc3ccccc3)nn2)O[C@H]1CO)c1cnccn1 | -8.51% | 6.03% (inactive) |
| COc1ccc(-c2ccccc2[C@@H]2[C@@H](C#N)N(C(=O)NC3CCCC3)[C@H]2CO)cc1 | -17.8% | -22.2% (inactive) |
| C[C@@H]1CN([C@H](C)CO)C(=O)c2cc(NC(=O)Nc3ccc(F)cc3)ccc2O[C@@H](C)CCCCO[C@@H]1CN(C)S(=O)(=O)c1cn(C)cn1 | 23.4% | 41.6% (inactive) |
| CCN1[C@@H]2Cn3c(ccc(-c4cccc(OC)c4)c3=O)[C@H]1[C@@H](C(=O)N(C)C)[C@@H]2CO | 15.1% | 20% (inactive) |
